Measurements as given in PubChem BioAssay AID1159580 (chemical genetic matrix, 2015).
Values joined by “and” are separate entries in the source; they are usually repeats but may differ in a detail not shown here. Equal values may be shown once. The whole screen tested about 5,500 compounds, of which about 2,000 (36%) were called active. About 18% were inconclusive and are not listed. No stated cut-off is given here; in the data, active means normalized growth mostly below about 0.91 (no sharp cut-off); inconclusive means no clear call, values can overlap the other calls; inactive means mostly above about 0.92. This is one part of the list.

Assay: chemical genetic growth profiling, strain panel (AID 1159580);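 further: tested at 20 µM; growth read once vehicle control cultures reached saturation at 30 °C; 1 = growth at the plate median or of vehicle wells; lower values mean less growth of the strain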
Settings: S. cerevisiae deletion strains, growth OD

Measured: normalized growth

C[n+]1ccccc1/C=N/O
inactive: locus YAL013W, strain DEP1, active compounds read low 1.01 | locus YAL021C, strain ccr4, active compounds read low 0.99 | locus YAL026C, strain drs2, active compounds read low 1.02 | locus YAL030W, strain snc1, active compounds read low 1 | locus YBL061C, strain skt5, active compounds read low 0.992 | locus YBR009C, strain hhf1, active compounds read low 1.03 | locus YBR021W, strain FUR4, active compounds read low 0.985 | locus YBR023C, strain chs3, active compounds read low 0.995 | locus YBR171W, strain sec66, active compounds read low 1 | locus YBR229C, strain ROT2, active compounds read low 1.01 | locus YBR231C, strain swc5, active compounds read low 1.02 | locus YBR279W, strain paf1, active compounds read low 1.01 | locus YCL011C, strain gbp2, active compounds read low 1.01 | locus YCL016C, strain dcc1, active compounds read low 1.01 | locus YCL029C, strain bik1, active compounds read low 1.01 | locus YCL069W, strain vba3, active compounds read low 1 | locus YCR088W, strain abp1, active compounds read low 1 | locus YDL005C, strain med2, active compounds read low 0.986 | locus YDL035C, strain GPR1, active compounds read low 1.01 | locus YDL040C, strain nat1, active compounds read low 1.01 | locus YDL074C, strain BRE1, active compounds read low 1 | locus YDL101C, strain DUN1, active compounds read low 1.01 | locus YDL134C, strain PPH21, active compounds read low 0.997 | locus YDL185W, strain tfp1, active compounds read low 0.999 | locus YDL192W, strain arf1, active compounds read low 1 | locus YDR001C, strain nth1, active compounds read low 0.997 | locus YDR069C, strain doa4, active compounds read low 1.02 | locus YDR101C, strain arx1, active compounds read low 1 | locus YDR137W, strain rgp1, active compounds read low 1.01 | locus YDR150W, strain NUM1, active compounds read low 1.01 | locus YDR159W, strain sac3, active compounds read low 0.967 | locus YDR162C, strain NBP2, active compounds read low 1.01 | locus YDR195W, strain ref2 0.999 | locus YDR297W, strain sur2, active compounds read low 1.01 | locus YDR318W, strain mcm21, active compounds read low 0.994 | locus YDR334W, strain swr1, active compounds read low 1 | locus YDR335W, strain msn5, active compounds read low 1.01 | locus YDR388W, active compounds read low 0.996 | locus YDR392W, strain spt3, active compounds read low 0.918 | locus YDR502C, strain sam2, active compounds read low 1 | locus YEL003W, strain gim4, active compounds read low 1.01 | locus YEL037C, strain rad23, active compounds read low 0.998 | locus YEL061C, strain CIN8 (second series), active compounds read low 1.02 | locus YEL061C, strain CIN8, active compounds read low 1.01 | locus YER015W, strain faa2, active compounds read low 1.01 | locus YER016W, strain bim1, active compounds read low 0.991 | locus YER110C, active compounds read low 1.01 | locus YER111C, strain swi4, active compounds read low 1 | locus YER155C, strain BEM2 (second series), active compounds read low 1.02 | locus YER155C, strain BEM2, active compounds read low 0.998 | locus YER167W, strain BCK2, active compounds read low 1.01 | locus YFR010W, strain ubp6, active compounds read low 1.02 | locus YGL078C, strain dbp3, active compounds read low 1.02 | locus YGL086W, strain mad1, active compounds read low 1.01 | locus YGL167C, strain pmr1, active compounds read low 1.01 | locus YGL173C, strain kem1, active compounds read low 0.991 | locus YGL227W, strain vid30, active compounds read low 0.994 | locus YGL240W, strain doc1, active compounds read low 0.993 | locus YGL248W, strain PDE1, active compounds read low 1.01 | locus YGL253W, strain hxk2, active compounds read low 1.02 | locus YGR078C, strain PAC10, active compounds read low 1.01 | locus YGR135W, strain pre9, active compounds read low 1.01 | locus YGR229C, strain SMI1, active compounds read low 1.02 | locus YGR252W, strain gcn5, active compounds read low 0.954 | locus YHR013C, strain ard1, active compounds read low 0.982 | locus YHR027C, strain rpn1, active compounds read low 1 | locus YHR030C, strain SLT2, active compounds read low 1.01 and 1 | locus YHR079C, strain IRE1 (second series), active compounds read low 0.995 | locus YHR079C, strain IRE1, active compounds read low 0.997 | locus YHR094C, strain hxt1, active compounds read low 1 | locus YHR129C, strain ARP1, active compounds read low 1.01 | locus YHR142W, strain chs7, active compounds read low 1.02 | locus YHR200W, strain rpn10, active compounds read low 0.99 | locus YIL066C, strain RNR3, active compounds read low 1.01 | locus YIL073C, strain SPO22, active compounds read low 0.996 | locus YIL125W, strain kgd1, active compounds read low 0.985 | locus YIR030C, strain dcg1, active compounds read low 1.01 | locus YJL092W, strain hpr5, active compounds read low 1.01 | locus YJL095W, strain BCK1 (second series), active compounds read low 0.99 | locus YJL095W, strain BCK1, active compounds read low 1.01 | locus YJL115W, strain asf1, active compounds read low 1.01 | locus YJL129C, strain trk1, active compounds read low 1.01 | locus YJL134W, strain LCB3, active compounds read low 1.01 | locus YJL154C, strain vps35, active compounds read low 1.02 | locus YJL164C, strain tpk1, active compounds read low 1 | locus YJL166W, strain qcr8, active compounds read low 1.01 | locus YJL168C, strain set2, active compounds read low 0.995 | locus YJL187C, strain SWE1 (second series), active compounds read low 1.01 | locus YJR043C, strain POL32, active compounds read low 0.995
